In the supplement of paper PMC4466140:

Key:
Experiment in all cases: SPOT peptide array binding signal intensity (averaged, normalized) (arbitrary units (background-subtracted, floor 0; scale differs between SH3 domains)); higher = stronger binding of the SH3 domain to the peptide
CaNbp2 = target: CaNbp2
Outline: (§1)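 GST-fused SH3 domains from four yeast species were expressed in E. coli BL21(DE3), purified on glutathione Sepharose and incubated at 10 μg/ml overnight at 4°C in TBS-based blocking buffer on cellulose membranes carrying synthetic 15-mer peptides, with cysteines replaced by serines. Bound protein was detected with anti-GST antibody, an HRP anti-mouse secondary and luminol, then imaged and quantified with Genespotter. Binding signal is the normalized, background-subtracted spot intensity averaged over replicates, in arbitrary units that differ between domains.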

CaRvs167 = target: CaRvs167
Outline: as §1

CaRvs167-3 = target: CaRvs167-3
Outline: as §1

CaSho1 = target: CaSho1
Outline: as §1

CaSla1-D1-D2 = target: CaSla1-D1-D2
Outline: as §1

CaSla1-D3 = target: CaSla1-D3
Outline: as §1

ScAbp1 = target: ScAbp1
Outline: as §1

ScBbc1 = target: ScBbc1
Outline: as §1

ScBem1-D1 = target: ScBem1-D1
Outline: as §1

ScBzz1-D1 = target: ScBzz1-D1
Outline: as §1

ScBzz1-D2 = target: ScBzz1-D2
Outline: as §1

ScCyk3 = target: ScCyk3
Outline: as §1

ScFus1 = target: ScFus1
Outline: as §1

ScHof1 = target: ScHof1
Outline: as §1

ScHse1 = target: ScHse1
Outline: as §1

ScLsb1 = target: ScLsb1
Outline: as §1

ScLsb2 = target: ScLsb2
Outline: as §1

ScLsb3 = target: ScLsb3
Outline: as §1

ScLsb4 = target: ScLsb4
Outline: as §1

ScMyo3 = target: ScMyo3
Outline: as §1

ScMyo5 = target: ScMyo5
Outline: as §1

ScNbp2 = target: ScNbp2
Outline: as §1

ScPex13 = target: ScPex13
Outline: as §1

ScRvs167 = target: ScRvs167
Outline: as §1

ScSho1 = target: ScSho1
Outline: as §1

ScSla1-D1-D2 = target: ScSla1-D1-D2
Outline: as §1

ScSla1-D3 = target: ScSla1-D3
Outline: as §1

SpAbp1-D1 = target: SpAbp1-D1
Outline: as §1

SpBbc1 = target: SpBbc1
Outline: as §1

SpBzz1-D1 = target: SpBzz1-D1
Outline: as §1

SpBzz1-D2 = target: SpBzz1-D2
Outline: as §1

SpCyk3 = target: SpCyk3
Outline: as §1

SpHof1 = target: SpHof1
Outline: as §1

SpHof1-2 = target: SpHof1-2
Outline: as §1

SpHof1-3 = target: SpHof1-3
Outline: as §1

SpHse1 = target: SpHse1
Outline: as §1

SpLsb1 = target: SpLsb1
Outline: as §1

SpLsb4 = target: SpLsb4
Outline: as §1

SpMyo1 = target: SpMyo1
Outline: as §1

SpNbp2 = target: SpNbp2
Outline: as §1

SpPex13 = target: SpPex13
Outline: as §1

SpRvs167 = target: SpRvs167
Outline: as §1

SpSla1-D1-D2 = target: SpSla1-D1-D2
Outline: as §1

SpSla1-D3 = target: SpSla1-D3
Outline: as §1

AgAbp1 = target: AgAbp1
Outline: as §1

AgBbc1 = target: AgBbc1
Outline: as §1

AgBem1-D1 = target: AgBem1-D1
Outline: as §1

AgBzz1-D1 = target: AgBzz1-D1
Outline: as §1

AgBzz1-D2 = target: AgBzz1-D2
Outline: as §1

AgCyk3 = target: AgCyk3
Outline: as §1

AgFus1 = target: AgFus1
Outline: as §1

AgHof1 = target: AgHof1
Outline: as §1

AgHse1 = target: AgHse1
Outline: as §1

AgLsb1 = target: AgLsb1
Outline: as §1

AgLsb4 = target: AgLsb4
Outline: as §1

AgMyo5 = target: AgMyo5
Outline: as §1

AgNbp2 = target: AgNbp2
Outline: as §1

AgRvs167 = target: AgRvs167
Outline: as §1

AgSho1 = target: AgSho1
Outline: as §1

AgSla1-D1-D2 = target: AgSla1-D1-D2
Outline: as §1

AgSla1-D3 = target: AgSla1-D3
Outline: as §1

CaAbp1-D1 = target: CaAbp1-D1
Outline: as §1

CaAbp1-D2 = target: CaAbp1-D2
Outline: as §1

CaBbc1 = target: CaBbc1
Outline: as §1

CaBem1-D1 = target: CaBem1-D1
Outline: as §1

CaBzz1-D1 = target: CaBzz1-D1
Outline: as §1

CaBzz1-D2 = target: CaBzz1-D2
Outline: as §1

CaCyk3 = target: CaCyk3
Outline: as §1

CaFus1 = target: CaFus1
Outline: as §1

CaHof1 = target: CaHof1
Outline: as §1

CaHse1 = target: CaHse1
Outline: as §1

CaLsb1 = target: CaLsb1
Outline: as §1

CaLsb4 = target: CaLsb4
Outline: as §1

CaMyo5 = target: CaMyo5
Outline: as §1

Measured: SPOT peptide array binding signal intensity

PHNPSPFFPPPDFND
3.33: SpRvs167
920: ScMyo3
5: ScHse1 | ScNbp2 | SpAbp1-D1
0.25: ScHof1
0.5: ScBbc1
30: SpBzz1-D1
7.5: CaSho1
3: ScSla1-D3 | SpNbp2
69.8: SpHse1
10.5: ScBzz1-D2
≤ 0: CaRvs167-3 | CaSla1-D1-D2 | CaSla1-D3 | ScAbp1 | ScBem1-D1 | ScBzz1-D1 | ScCyk3 | ScFus1 | ScLsb1 | ScLsb2 | ScLsb3 | ScRvs167 | ScSho1 | ScSla1-D1-D2 | SpBbc1 | SpCyk3 | SpHof1 | SpHof1-2 | SpHof1-3 | SpLsb4 | SpPex13 | SpSla1-D1-D2 | SpSla1-D3
40.5: CaNbp2
118: SpMyo1
18: SpLsb1
512: ScPex13
0.333: CaRvs167
1: ScLsb4 | SpBzz1-D2
613: ScMyo5

ISPPASPPPEFDFSK
5: AgSla1-D1-D2
1120: ScMyo3
1: CaHof1 | CaHse1 | SpBzz1-D2 | SpSla1-D1-D2
14.5: CaBzz1-D2
428: ScMyo5
6: SpHse1
2.5: SpBbc1
≤ 0: AgAbp1 | AgBbc1 | AgBem1-D1 | AgBzz1-D1 | AgCyk3 | AgHof1 | AgLsb1 | AgLsb4 | AgNbp2 | AgSho1 | AgSla1-D3 | CaAbp1-D1 | CaBbc1 | CaBem1-D1 | CaBzz1-D1 | CaCyk3 | CaFus1 | CaLsb1 | CaLsb4 | CaNbp2 | CaRvs167-3 | CaSho1 | CaSla1-D1-D2 | ScAbp1 | ScBbc1 | ScBem1-D1 | ScBzz1-D1 | ScBzz1-D2 | ScCyk3 | ScFus1 | ScHof1 | ScHse1 | ScLsb1 | ScLsb2 | ScLsb3 | ScLsb4 | ScNbp2 | ScPex13 | ScRvs167 | ScSho1 | ScSla1-D1-D2 | SpAbp1-D1 | SpBzz1-D1 | SpCyk3 | SpHof1 | SpHof1-3 | SpLsb1 | SpLsb4 | SpNbp2 | SpPex13 | SpRvs167
0.333: AgRvs167
27.5: AgHse1
877: SpMyo1
0.5: SpHof1-2
40: CaMyo5
22.5: AgBzz1-D2
4: AgFus1
0.833: CaRvs167
781: AgMyo5
3.5: ScSla1-D3
1.5: CaAbp1-D2 | CaSla1-D3
3: SpSla1-D3
